In the library only some 4% were active in any assay of this set; here they are far more common.
tim23-1 inh = growth inhibitors of tim23-1 mutant yeast | 330,000 compounds, 1.3% hits | inhibition, % at 20 µM | AID 463212 | S. cerevisiae tim23-1 growth, BacTiter-Glo luminescence, 24 h;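 active means growth inhibition of the mutant yeast at or above 50%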;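 further: temperature-sensitive mutant grown at 25 °C; plate controls were DMSO-treated mutant yeast for no effect and medium wells lacking yeast for full effect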
tim10-1 inh = tim10-1 yeast growth inhibition. S. cerevisiae tim10-1 ts strain growth, BacTiter-Glo, 24 h. inhibition, % at 20 µM. 330,000 compounds, 2.2% hits. AID 463190;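 active means inhibition of at least 40%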;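 further: mutant grown at 25 °C; 0% = DMSO wells with yeast and 100% = wells holding no yeast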
NLRP3 yeast inh = inhibitors of NALP3 inflammasome in yeast; 330,000 compounds, 0.39% hits; Yeast reconstituted NLRP3/ASC/caspase-1, beta-gal luminescence, 24 h; inhibition, % at 10 µM;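 active means inhibition of 50% or more; inactive means inhibition below 50%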;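 further: plate controls were induced DMSO wells for no effect and uninduced yeast grown without galactose for full effect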
TIM10 inh = TIM10 yeast growth inhibition. S. cerevisiae TIM10 strain growth, BacTiter-Glo luminescence, 24 h. AID 463195. inhibition, % at 10 µM. 330,000 compounds, 1.4% hits;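 active means inhibition of 40% or more at the single tested concentration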;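 further: wild-type TIM10 isogenic control strain grown at permissive 25 °C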
NALP1 inh = inhibitors of NALP1 inflammasome in yeast; S. cerevisiae NALP1/ASC/caspase-1 growth, X-gal OD620, 72 h; inhibition, % at 10 µM; 280,000 compounds, 0.61% hits; AID 2071; in the data active means inhibition mostly above about 24%, no sharp cut-off; inactive means mostly below about 32%
tim10-1 confirm = confirmation of tim10-1 mutant yeast growth inhibitors | 7,400 compounds, 56% hits | S. cerevisiae tim10-1 ts strain growth, BacTiter-Glo, 24 h | inhibition, % at 20 µM | shares compounds with tim10-1 inh;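 active means inhibition of yeast growth at or above a set limit in either of two repeat tests at 20 µM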;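 further: tim10-1 mutant grown at permissive 25 °C to find synthetic lethal compounds; 0% = DMSO yeast wells and 100% = medium wells without yeast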
TIM10 conf = TIM10 yeast growth inhibition, confirmed | inhibition, % at 10 µM | 4,600 compounds, 63% hits | shares compounds with TIM10 inh | S. cerevisiae tim10 strain growth, BacTiter-Glo luminescence, 24 h | AID 463215;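 active means inhibition of yeast growth at or above a set limit in either of two replicates at 10 µM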;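 further: this counterscreen used the strain with wild-type TIM10; 0% = yeast with DMSO and 100% = medium wells lacking yeast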
tim23-1 confirm = tim23-1 yeast growth inhibition, confirmed. 4,400 compounds, 83% hits. inhibition, % at 20 µM. S. cerevisiae tim23-1 growth, BacTiter-Glo luminescence, 24 h. shares compounds with tim23-1 inh. AID 463218;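 active means inhibition above about 39% in either of two replicate wells at 20 µM, limit read from the data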;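 further: temperature-sensitive tim23-1 mutant grown at 25 °C; 0% = DMSO wells with yeast and 100% = medium wells without yeast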
* = called active by the depositor; . = not tested or not shown.

SMILES | tim23-1 inh | tim10-1 inh | NLRP3 yeast inh | TIM10 inh | NALP1 inh | TIM10 conf | tim23-1 confirm | others
CC[n+]1c(/C=C/C=C/c2ccc(N(C)C)cc2)sc2ccccc21 | 83* | 85* | 13 | 82* | 8 | 74* | 82* | tim10-1 confirm=90*
COc1cccc(Oc2coc3cc(OC(=O)N(C)C)ccc3c2=O)c1 | 11 | 17 | 26 | 4 | 6 | . | .
CC(C(=O)Nc1ccc(Br)cc1C(=O)c1ccccc1)N1CCOCC1 (stereo unspecified) | 13 | 41* | 15 | 27 | -15 | . | . | tim10-1 confirm=25
COc1ccc(CN2C(=O)NC(=O)/C(=C/c3ccc([N+](=O)[O-])s3)C2=O)cc1 | 59* | 67* | 2 | 82* | 10 | 24 | 75* | tim10-1 confirm=75*
CN(C)C(=S)SSC(=S)N(C)C | . | . | . | . | 64* | . | .
Cc1cccnc1-n1c(CN2C(=O)c3ccccc3C2=O)nc2ccccc2c1=O | 32 | 51* | -17 | 20 | 16 | . | . | tim10-1 confirm=30*
COc1cc(/C=C(/C)[N+](=O)[O-])ccc1OCc1ccccc1Cl | 52* | 49* | 16 | 52* | 84 | 44* | 71* | tim10-1 confirm=36*
COC(=O)C1=C(c2ccc(F)cc2OCc2ccccc2)C[C@@H]2CC[C@H]1N2C(=O)NCCN1CCOCC1 | -1 | -6 | 8 | 0 | . | . | .
CCSc1cc(C2C(C#N)=C(N)Oc3n[nH]c(C)c32)c(C)o1 (stereo unspecified) | 10 | 63* | 14 | 48* | -1 | 45* | . | tim10-1 confirm=47*
OCC1CO1 (stereo unspecified) | 17 | 6 | -7 | -8 | . | . | .
O=C1NC(=O)N(Cc2ccc(F)cc2)C(=O)/C1=C\c1ccc(N2CCCC2)cc1 | 25 | 23 | 31 | 11 | 12 | . | .
O=c1[nH]c(=O)n(Cc2ccccc2Cl)c(O)c1/C=C1/C=CC=N1 | -69 | 28 | 29 | 24 | 6 | . | .
FC(F)(F)c1ccccc1CNCCc1c[nH]c2ccccc12 | 35 | 43* | 35 | 61* | 7 | 60* | . | tim10-1 confirm=62*
Cc1ncc(CN2CCCC(C(=O)c3ccc(C(C)(C)C)cc3)C2)s1 (stereo unspecified) | -15 | -16 | 29 | 8 | 14 | . | .
CCCCn1c(O)c(C(CC)=Nc2ccc(OC)cc2OC)c(=O)[nH]c1=O | 35 | 41* | 5 | 21 | 8 | . | . | tim10-1 confirm=16
O=C1CN=C(c2ccc(Cl)cc2)c2oc3ccccc3c2N1 | -9 | 4 | 17 | 2 | . | . | .
O=C(/C=C/c1ccc(F)cc1)NC(=S)N1C[C@H]2C[C@H](C1)c1cccc(=O)n1C2 | -12 | 6 | 8 | -2 | 0 | . | .
Cc1ccc(Cn2nnnc2CN2CCC(n3nnc4cc(C)ccc43)CC2)cc1 | 45 | 52* | 14 | 50* | 6 | 28* | . | tim10-1 confirm=46*
C=C(C)[C@@]12OC3(c4ccccc4)O[C@@H]1C1[C@@H]4O[C@]4(CO)[C@@H](O)[C@]4(O)C(=O)C(C)=C[C@H]4[C@@]1(O3)[C@H](C)[C@H]2OC(=O)/C=C/C=C/c1ccccc1 (stereo partly specified) | 10 | 19 | 9 | 18 | . | . | .
COc1cc(/C=C/[N+](=O)[O-])ccc1O | 77* | 43* | 23 | 19 | 94* | . | 76* | tim10-1 confirm=18
CCCc1nc2ccccc2c(=O)n1-c1cccc(OC)c1 | 83* | 9 | 5 | 0 | -5 | . | 21
CCCCn1c(O)c(C(C)=NCCN2CCOCC2)c(=O)[nH]c1=O | -2 | 5 | 15 | 3 | 11 | . | .
CC/C(=N\NC(=O)c1ccccc1)c1c(O)n(C2CCCCC2)c(=O)[nH]c1=O | 5 | 11 | -1 | 4 | -15 | . | .
Cc1ccc(N=C(/N=C(\N)N[N+](=O)[O-])Nc2ccc(C)cc2)cc1 | 20 | 18 | 8 | -2 | . | . | .
CCOc1ccc(N2C(=O)NC(=O)/C(=C/c3cnc(SC)nc3)C2=O)cc1 | 6 | 6 | 11 | 8 | -2 | . | .
Cc1cc(N=Nc2ccccc2C)ccc1N | 64* | 22 | 41 | 22 | . | . | 0

Screens: PubChem, Sanford-Burnham Center for Chemical Genomics
